The record followed here is the supplement of paper PMC3616981.

Compound in this experiment: CC(C)c1cccc(C(C)C)c1N1C(=O)c2ccc(O)cc2C1=O
The experiment can be described thus: BioMAP readout fold decrease vs vehicle (vehicle/treated); higher = stronger decrease of the readout vs vehicle (values <1 mean increase). As to the method: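 BioSeek BioMAP human primary cell (co-)culture systems (3C, 4H, LPS, SAg, BE3C, CASM3C, hDFCGF, KF3CT) treated with 5HPP-33 at 1.48, 4.44, 13.3 and 40 µM. Read-outs are protein levels by ELISA, proliferation and SRB total protein. Duplicate rows per assay are averaged as replicates. Tested in ToxCast Phase II for this study; exposure time not stated.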

± gives the standard deviation of the averaged measurements.
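Further: Co-cultures of keratinocytes, bronchial epithelial and smooth muscle cells, fibroblasts, HUVECs and PBMCs under stimuli like LPS, TNF-α, IFN-γ, IL-1β, TGF-β or EGF, SRB reflecting cytotoxicity.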

In the case of BE3C_IL1a, the “BioMAP readout fold decrease” value was 1.06 ± 0.13 (1.48 µM), 1.13 ± 0.015 (4.44 µM), 1.19 ± 0.015 (13.3 µM) and 1.85 ± 0.082 (40 µM).

For hDFCGF_MCSF, the “BioMAP readout fold decrease” value by setting is: (1.48 µM) 1.03 ± 0.01; (4.44 µM) 0.98 ± 0.05; (13.3 µM) 1.21 ± 0.024; (40 µM) 2.01 ± 0.16.

4H_Pselectin: the “BioMAP readout fold decrease” value came to 0.965 ± 0.074 (1.48 µM), 1.09 ± 0.095 (4.44 µM), 1.56 ± 0.019 (13.3 µM) and 1.75 ± 0.032 (40 µM).

Regarding 3C_VCAM1, the “BioMAP readout fold decrease” value worked out at 1.05 ± 0.029 (1.48 µM), 1.15 ± 0.027 (4.44 µM), 1.33 ± 0.03 (13.3 µM) and 2.03 ± 0.072 (40 µM).

As to BE3C_tPA, the “BioMAP readout fold decrease” value by setting is: (1.48 µM) 0.995 ± 0.012; (4.44 µM) 0.805 ± 0.042; (13.3 µM) 1.1 ± 0.071; (40 µM) 1.59 ± 0.073.

For BE3C_MMP1, the “BioMAP readout fold decrease” value is 1.073 ± 0.0092 (1.48 µM), 1.01 ± 0.017 (4.44 µM), 0.9184 ± 0.0038 (13.3 µM) and 0.854 ± 0.0042 (40 µM).

In the case of 3C_Proliferation, the “BioMAP readout fold decrease” value by setting is: (1.48 µM) 1.29 ± 0.074; (4.44 µM) 3.56 ± 0.043; (13.3 µM) 6.1 ± 0.28; (40 µM) 7.03 ± 0.41.

Regarding SAg_Eselectin, the “BioMAP readout fold decrease” value by setting is: (1.48 µM) 1.14 ± 0.027; (4.44 µM) 1.02 ± 0.041; (13.3 µM) 1.14 ± 0.087; (40 µM) 3.92 ± 0.27.

LPS_TNFa: the “BioMAP readout fold decrease” value runs as follows: (1.48 µM) 0.955 ± 0.077; (4.44 µM) 0.923 ± 0.036; (13.3 µM) 1.26 ± 0.13; (40 µM) 1.56 ± 0.35.

With KF3CT_TIMP2, the “BioMAP readout fold decrease” value by setting is: (1.48 µM) 1 ± 0.025; (4.44 µM) 0.978 ± 0.038; (13.3 µM) 1.08 ± 0.075; (40 µM) 2.5 ± 0.22.
